Potency and affinity values are given separately. Calls of active or inactive are those of the source. Entries that show only a call come without a potency. The rule behind the calls is not given here.

CAAX prenyl protease 2 (Homo sapiens), sequence (Q9Y256 whole entry, looked up): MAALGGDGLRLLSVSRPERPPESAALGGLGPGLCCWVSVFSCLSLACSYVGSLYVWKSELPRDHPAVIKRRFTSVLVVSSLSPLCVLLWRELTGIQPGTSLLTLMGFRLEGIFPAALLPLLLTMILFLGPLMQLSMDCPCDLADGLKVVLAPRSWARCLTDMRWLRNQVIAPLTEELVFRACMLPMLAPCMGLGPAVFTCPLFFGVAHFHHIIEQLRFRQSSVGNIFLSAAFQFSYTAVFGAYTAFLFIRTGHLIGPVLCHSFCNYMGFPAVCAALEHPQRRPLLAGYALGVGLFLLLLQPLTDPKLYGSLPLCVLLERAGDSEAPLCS

The assay concerns the target CAAX prenyl protease 2 (Homo sapiens) (UniProt Q9Y256). As to the kind of experiment: human Rce1 protease inhibitors, dose response, biochemical, yeast membranes, quenched-peptide fluorescence, cherry-pick (AID 588849). As to conditions: yeast membrane fractions expressing human Rce1, quenched-peptide fluorescence, 4 h; series mostly up to 10 µM.
On to `O=C(Nc1ccc(F)cc1)Oc1ccccc1N1CCOCC1`, for which the call was inactive.

As for `CCCN(CCC)CCNC(=O)c1cc2c(-c3ccc(Cl)cc3)nn(C)c2s1`, the compound was classed as inactive.

Regarding `O=C(Nc1ccc(N2CCOCC2)c(Cl)c1)c1cc2ccccc2o1`, the outcome was inactive.

As for `Cc1ccc(NC(=O)CCc2ccc(S(=O)(=O)NC3CCCCC3)cc2)cc1`, the compound was called inactive.

With `O=C(NCC1CC1)c1ccc(Nc2nc3ccc(Br)cc3[nH]2)cc1`, the compound was called inactive.

For `CCn1cc(/C=C(\NC(=O)c2ccccc2F)C(=O)N2CCOCC2)c2ccccc21`, the compound was called inactive.

As for `N#CC(/C(=N/S(=O)(=O)c1cccs1)c1ccccc1)c1nc2ccccc2[nH]1` (stereo not drawn), the result was inactive.

On to `CC(C)CNC(=O)COc1cccc(C(=O)NCc2ccccc2)c1`, for which the compound was classed as inactive.

As for `CC(=O)c1c(O)cc(O)c(C(C)=O)c1O`, the result was inactive.

With `CCCCOC(=O)Nc1nc(C)c(C(=O)OCC)s1`, the compound was called inactive.

`O=S(=O)(c1ccccc1)c1nc(-c2ccco2)oc1N1CCCCC1`: the compound was classed as inactive.

In the case of `O=C(Nc1ccccc1)n1ccc(-c2ccc(-n3ccnc3)cc2)n1`, the outcome was inactive.

For the compound `CC(=O)N[C@@H](C)c1nc2ccccc2n1CCCN1CCN(c2nc(-c3ccc(C)cc3)cs2)CC1`, the result was inactive.

`CCCCOc1ccc(Cc2c(COCC)[nH]c(=S)[nH]c2=O)cc1`: the compound was classed as inactive.

Consider `COCCN1C(=O)/C(=C/c2ccc(Oc3ccc([N+](=O)[O-])cn3)c(OC)c2)SC1=Nc1ccccc1`, for which the result was inactive.

Consider `COC(C[C@@H]1O[C@@H]1C(=O)[C@@H](C)OCc1ccccc1)OC`, for which the call was inactive.

Take `CS(=O)(=O)c1ccc(C(=O)OCC(=O)N(CCc2ccccc2)Cc2ccccc2)cc1`: the result was inactive.

As for `O=C(Nc1cccc(-c2cn3ccccc3n2)c1)C1CC1`, the outcome was inactive.

Take `O=C(C[n+]1cc2ccccc2c2ccccc21)c1ccccc1`: the outcome was inactive.

Regarding `CCCCOc1ccc(-c2cc(C(F)(F)F)c(C#N)c(SCC(=O)O)n2)cc1`, the outcome was inactive.

Consider `O=C(CCNC(=O)N1CC(=O)Nc2ccccc21)NCCc1cccc(F)c1`, for which the call was inactive.

With `CN(C)CC(C)(C)CNC(=S)NCc1ccc2c(c1)OCO2`, the call was inactive.

Consider `Cc1ccc(C(=O)c2c3ccccc3[n+]([O-])n2CCO)cc1`, for which the compound was called inactive.

For the compound `COc1cc(C(=O)OCC(=O)Nc2ccc(SC(F)F)cc2)cc(OC)c1OC`, the outcome was inactive.

Turning to `NC(=NCCCCCCN=C(N)/N=C(\N)Nc1ccc(Cl)cc1)/N=C(\N)Nc1ccc(Cl)cc1`, the outcome was inactive.

Take `COC(C[C@@H](O)C[C@H](O)[C@H](C)OCc1ccccc1)OC`: the compound was called inactive.

As for `CCOC(=O)c1c(C2COc3ccccc3O2)csc1NC(=O)c1ccccc1` (stereo not drawn), the result was inactive.

For `CC(C)C[C@H](NC(=O)c1nc[nH]c1C(=O)N1CCNCC1)C(=O)OCc1ccccc1`, the compound was classed as inactive.

In the case of `COC(C/C=C/[C@H](O)[C@H](C)OCc1ccccc1)OC`, the call was inactive.

As for `CC(C)c1cc(=O)oc2c3c4c(cc12)CCCN4CCC3`, the compound was called inactive.

Turning to `CCOc1cc(CNC2CCCC2)ccc1OCc1ccccc1Cl`, the result was inactive.

As for `CCn1c(C)nc2c(=O)oc3ccccc3c21`, the outcome was inactive.

As for `CC(C)c1cccc(OCC(=O)Nc2ccc(S(=O)(=O)Nc3ccccn3)cc2)c1`, the outcome was inactive.

Consider `CC1=NN(c2ccccc2)C(=O)/C1=C\c1ccc(Br)s1`, for which the compound was called inactive.

`O=S(=O)(c1ccccc1)c1cnn2c(C(F)(F)F)cc(-c3ccc(F)cc3)nc12`: the compound was classed as inactive.

On to `Cc1ccc(-c2nc(Nc3ccc(N4CCOCC4)cc3)c3ccccc3n2)cc1`, for which the result was inactive.

In the case of `COCc1c(Br)c(C)[nH]c(=O)c1C#N`, the outcome was inactive.

With `CC(=O)Nc1ccc(Cl)cc1C1COC(=O)C1=N` (stereo not drawn), the outcome was inactive.

Values taken from PubChem BioAssay AID588849 (Broad Institute, 2011).
